# PubChem BioAssay AID1159580 (chemical genetic matrix, 2015)
# Values joined by “and” are separate entries in the source; they are usually repeats but may differ in a detail not shown here. Equal entries are not always repeated. In all, about 5,500 compounds went through this assay and about 2,000 (36%) were called active. Inconclusive results (about 18%) are left out. No stated cut-off is given here; in the data, active means normalized growth mostly below about 0.91 (no sharp cut-off); inconclusive means no clear call, values can overlap the other calls; inactive means mostly above about 0.92. The list shows a part of the results. Where a structure was tested more than once in an assay, its records may differ in their call.
# Experiment: chemical genetic growth profiling, strain panel (AID 1159580);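 further: tested at 20 µM; growth read once vehicle control cultures reached saturation at 30 °C; 1 = growth at the plate median or of vehicle wells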
# Conditions: growth OD
compound,measurement,setting,value
O=C(Nc1ccc([N+](=O)[O-])cc1Cl)c1cc(Cl)ccc1O,normalized growth,"S. cerevisiae deletion strains, locus YJR075W, strain HOC1, stronger effect = lower value",0.815 (active) and 0.99 (inactive)
same,normalized growth,"S. cerevisiae deletion strains, locus YKL009W, strain mrt4, stronger effect = lower value",1.2 [resistant] (active)
same,normalized growth,"S. cerevisiae deletion strains, locus YKL068W, stronger effect = lower value",1 (inactive)
same,normalized growth,"S. cerevisiae deletion strains, locus YKL085W, strain MDH1 (second series), stronger effect = lower value",1.04 (inactive)
same,normalized growth,"S. cerevisiae deletion strains, locus YKL085W, strain MDH1, stronger effect = lower value",1.04 (inactive)
same,normalized growth,"S. cerevisiae deletion strains, locus YKL160W, strain elf1, stronger effect = lower value",0.773 (active)
same,normalized growth,"S. cerevisiae deletion strains, locus YKR001C, strain vps1, stronger effect = lower value",0.459 (active)
same,normalized growth,"S. cerevisiae deletion strains, locus YKR026C, strain gcn3, stronger effect = lower value",0.978 (inactive)
same,normalized growth,"S. cerevisiae deletion strains, locus YKR091W, strain srl3, stronger effect = lower value",0.938 (inactive)
same,normalized growth,"S. cerevisiae deletion strains, locus YLL001W, strain dnm1, stronger effect = lower value",0.971 (inactive)
same,normalized growth,"S. cerevisiae deletion strains, locus YLL026W, stronger effect = lower value",0.939 (inactive)
same,normalized growth,"S. cerevisiae deletion strains, locus YLL041C, strain sdh2, stronger effect = lower value",0.931 (inactive)
same,normalized growth,"S. cerevisiae deletion strains, locus YLR027C, strain aat2, stronger effect = lower value",0.92 (active)
same,normalized growth,"S. cerevisiae deletion strains, locus YLR039C, strain RIC1, stronger effect = lower value",0.289 (active)
same,normalized growth,"S. cerevisiae deletion strains, locus YLR058C, strain SHM2, stronger effect = lower value",0.948 (inactive)
same,normalized growth,"S. cerevisiae deletion strains, locus YLR102C, strain apc9, stronger effect = lower value",1 (inactive)
same,normalized growth,"S. cerevisiae deletion strains, locus YLR113W, strain HOG1, stronger effect = lower value",1.01 (inactive)
same,normalized growth,"S. cerevisiae deletion strains, locus YLR221C, strain rsa3, stronger effect = lower value",0.906 (active)
same,normalized growth,"S. cerevisiae deletion strains, locus YLR258W, strain gsy2, stronger effect = lower value",0.977 (inactive)
same,normalized growth,"S. cerevisiae deletion strains, locus YLR262C, strain YPT6 (second series), stronger effect = lower value",0.241 (active)
same,normalized growth,"S. cerevisiae deletion strains, locus YLR262C, strain YPT6, stronger effect = lower value",0.193 (active)
same,normalized growth,"S. cerevisiae deletion strains, locus YLR268W, strain sec22, stronger effect = lower value",0.964 (inactive)
same,normalized growth,"S. cerevisiae deletion strains, locus YLR320W, strain mms22, stronger effect = lower value",0.833 (active)
same,normalized growth,"S. cerevisiae deletion strains, locus YLR330W, strain CHS5, stronger effect = lower value",0.942 (inactive)
same,normalized growth,"S. cerevisiae deletion strains, locus YLR342W, strain FKS1 (second series), stronger effect = lower value",0.667 (active)
same,normalized growth,"S. cerevisiae deletion strains, locus YLR342W, strain FKS1, stronger effect = lower value",0.967 (inactive)
same,normalized growth,"S. cerevisiae deletion strains, locus YLR357W, strain rsc2, stronger effect = lower value",1.02 (inactive)
same,normalized growth,"S. cerevisiae deletion strains, locus YLR370C, strain arc18, stronger effect = lower value",0.949 (inactive)
same,normalized growth,"S. cerevisiae deletion strains, locus YLR371W, strain rom2, stronger effect = lower value",1 (inactive)
same,normalized growth,"S. cerevisiae deletion strains, locus YLR384C, strain iki3, stronger effect = lower value",1.09 [resistant] (active)
same,normalized growth,"S. cerevisiae deletion strains, locus YLR418C, strain cdc73, stronger effect = lower value",0.793 (active)
same,normalized growth,"S. cerevisiae deletion strains, locus YML016C, strain PPZ1, stronger effect = lower value",0.975 (inactive)
same,normalized growth,"S. cerevisiae deletion strains, locus YML120C, strain ndi1, stronger effect = lower value",0.975 (inactive)
same,normalized growth,"S. cerevisiae deletion strains, locus YML124C, strain tub3, stronger effect = lower value",1.17 [resistant] (active)
same,normalized growth,"S. cerevisiae deletion strains, locus YMR058W, strain fet3, stronger effect = lower value",0.966 (inactive)
same,normalized growth,"S. cerevisiae deletion strains, locus YMR078C, strain ctf18, stronger effect = lower value",1.17 [resistant] (active)
same,normalized growth,"S. cerevisiae deletion strains, locus YMR125W, strain sto1, stronger effect = lower value",0.999 (inactive)
same,normalized growth,"S. cerevisiae deletion strains, locus YMR129W, stronger effect = lower value",0.937 (inactive)
same,normalized growth,"S. cerevisiae deletion strains, locus YMR205C, strain PFK2, stronger effect = lower value",0.759 (active)
same,normalized growth,"S. cerevisiae deletion strains, locus YMR223W, strain ubp8, stronger effect = lower value",1.09 (inactive)
same,normalized growth,"S. cerevisiae deletion strains, locus YMR231W, strain pep5, stronger effect = lower value",0.901 (active)
same,normalized growth,"S. cerevisiae deletion strains, locus YMR263W, strain SAP30, stronger effect = lower value",0.991 (inactive)
same,normalized growth,"S. cerevisiae deletion strains, locus YMR307W, strain GAS1, stronger effect = lower value",0.393 (active) and 0.947 (inactive)
same,normalized growth,"S. cerevisiae deletion strains, locus YNL067W, strain RPL9B, stronger effect = lower value",0.925 (inactive)
same,normalized growth,"S. cerevisiae deletion strains, locus YNL071W, strain lat1, stronger effect = lower value",0.809 (active)
same,normalized growth,"S. cerevisiae deletion strains, locus YNL153C, strain GIM3, stronger effect = lower value",0.924 (inactive) and 0.687 (active)
same,normalized growth,"S. cerevisiae deletion strains, locus YNL175C, strain NOP13, stronger effect = lower value",0.868 (active)
same,normalized growth,"S. cerevisiae deletion strains, locus YNL183C, strain NPR1, stronger effect = lower value",0.933 (inactive)
same,normalized growth,"S. cerevisiae deletion strains, locus YNL197C, strain WHI3, stronger effect = lower value",0.789 (active)
same,normalized growth,"S. cerevisiae deletion strains, locus YNL209W, strain ssb2, stronger effect = lower value",0.925 (active)
same,normalized growth,"S. cerevisiae deletion strains, locus YNL224C, strain SQS1, stronger effect = lower value",0.972 (inactive)
same,normalized growth,"S. cerevisiae deletion strains, locus YNL233W, strain BNI4, stronger effect = lower value",0.803 (active)
same,normalized growth,"S. cerevisiae deletion strains, locus YNL248C, strain rpa49, stronger effect = lower value",0.969 (inactive)
same,normalized growth,"S. cerevisiae deletion strains, locus YNL250W, strain rad50, stronger effect = lower value",1.01 (inactive)
same,normalized growth,"S. cerevisiae deletion strains, locus YNL271C, strain bni1, stronger effect = lower value",0.999 (inactive)
same,normalized growth,"S. cerevisiae deletion strains, locus YNL298W, strain CLA4, stronger effect = lower value",1 (inactive)
same,normalized growth,"S. cerevisiae deletion strains, locus YNL307C, strain MCK1, stronger effect = lower value",0.986 (inactive)
same,normalized growth,"S. cerevisiae deletion strains, locus YNL322C, strain KRE1 (second series), stronger effect = lower value",1.06 (inactive)
same,normalized growth,"S. cerevisiae deletion strains, locus YNL322C, strain KRE1, stronger effect = lower value",0.921 (active) and 0.992 (inactive)
same,normalized growth,"S. cerevisiae deletion strains, locus YNR049C, strain mso1, stronger effect = lower value",1 (inactive)
same,normalized growth,"S. cerevisiae deletion strains, locus YNR052C, strain pop2, stronger effect = lower value",1.12 [resistant] (active)
same,normalized growth,"S. cerevisiae deletion strains, locus YOL006C, strain TOP1, stronger effect = lower value",0.632 (inactive)
same,normalized growth,"S. cerevisiae deletion strains, locus YOL012C, strain htz1",0.729 (inactive)
same,normalized growth,"S. cerevisiae deletion strains, locus YOL147C, strain pex11, stronger effect = lower value",1.19 [resistant] (active)
same,normalized growth,"S. cerevisiae deletion strains, locus YOR001W, strain rrp6, stronger effect = lower value",0.944 (inactive)
same,normalized growth,"S. cerevisiae deletion strains, locus YOR061W, strain CKA2, stronger effect = lower value",0.969 (inactive)
same,normalized growth,"S. cerevisiae deletion strains, locus YOR069W, strain VPS5, stronger effect = lower value",0.96 (inactive)
same,normalized growth,"S. cerevisiae deletion strains, locus YOR070C, strain gyp1, stronger effect = lower value",0.842 (active)
same,normalized growth,"S. cerevisiae deletion strains, locus YOR080W, strain dia2, stronger effect = lower value",0.904 (active)
same,normalized growth,"S. cerevisiae deletion strains, locus YOR083W, strain WHI5 (second series), stronger effect = lower value",0.751 (active)
same,normalized growth,"S. cerevisiae deletion strains, locus YOR083W, strain WHI5, stronger effect = lower value",0.88 (active)
same,normalized growth,"S. cerevisiae deletion strains, locus YOR106W, strain vam3, stronger effect = lower value",0.843 (active)
same,normalized growth,"S. cerevisiae deletion strains, locus YOR136W, strain idh2, stronger effect = lower value",1.03 (inactive)
same,normalized growth,"S. cerevisiae deletion strains, locus YOR144C, strain elg1, stronger effect = lower value",1.19 [resistant] (active)
same,normalized growth,"S. cerevisiae deletion strains, locus YOR184W, strain ser1, stronger effect = lower value",1.03 (inactive)
same,normalized growth,"S. cerevisiae deletion strains, locus YOR231W, strain MKK1, stronger effect = lower value",1.01 (inactive)
same,normalized growth,"S. cerevisiae deletion strains, locus YOR265W, strain rbl2, stronger effect = lower value",0.928 (active)
same,normalized growth,"S. cerevisiae deletion strains, locus YOR270C, strain vph1, stronger effect = lower value",0.666 (active)
same,normalized growth,"S. cerevisiae deletion strains, locus YOR290C, strain snf2, stronger effect = lower value",0.98 (inactive)
same,normalized growth,"S. cerevisiae deletion strains, locus YOR316C, strain cot1, stronger effect = lower value",1.02 (inactive)
same,normalized growth,"S. cerevisiae deletion strains, locus YPL051W, strain arl3, stronger effect = lower value",0.607 (active)
same,normalized growth,"S. cerevisiae deletion strains, locus YPL055C, strain LGE1, stronger effect = lower value",0.731 (active)
same,normalized growth,"S. cerevisiae deletion strains, locus YPL078C, strain atp4, stronger effect = lower value",0.866 (active)
same,normalized growth,"S. cerevisiae deletion strains, locus YPL106C, strain sse1, stronger effect = lower value",0.962 (inactive)
same,normalized growth,"S. cerevisiae deletion strains, locus YPL240C, strain hsp82, stronger effect = lower value",1.01 (inactive)
same,normalized growth,"S. cerevisiae deletion strains, locus YPL256C, strain CLN2, stronger effect = lower value",0.994 (inactive)
same,normalized growth,"S. cerevisiae deletion strains, locus YPR119W, strain clb2, stronger effect = lower value",1.06 (inactive)
same,normalized growth,"S. cerevisiae deletion strains, locus YPR141C, strain kar3, stronger effect = lower value",1.02 (inactive)
same,normalized growth,"S. cerevisiae deletion strains, locus YPR163C, strain tif3, stronger effect = lower value",1.04 (inactive)
same,normalized growth,"S. cerevisiae deletion strains, locus YPR167C, strain met16, stronger effect = lower value",1.06 (inactive)
same,normalized growth,"S. cerevisiae deletion strains, strain wtn01, stronger effect = lower value",1.03 (inactive)
same,normalized growth,"S. cerevisiae strains, strain wild type, stronger effect = lower value",0.904 (inactive)
